Assay outcomes from PubChem.
Mito fusion yeast: blocks mitochondrial division or promotes mitochondrial fusion; S. cerevisiae fusion-defective mutant growth rescue, CellTiterGlo 48 h; AID 485298; 320,000 compounds, 0.23% hits; Potency, µM (series often up to 46.1 µM), for the others: top-dose growth rescue (activation), most hits filed as activators; further: % of control where 0% means no effect; nearly all actives have a fitted effect of over 45% in size
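S. cerevisiae fusion-defective temperature-sensitive mutants (e.g. fzo1-1, mgm1-5) grown 48 h at 37C in YPEG (ethanol/glycerol non-fermentable) medium with 23 nl compound per well; growth rescue read as CellTiterGlo luminescence.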
Abeta rescue: compounds reversing amyloid beta toxicity in yeast | yeast expressing A-beta42, growth rescue, OD600, 48 h; response scale: 0% DMSO, 100% iron-clioquinol control | Potency, µM (series often up to 46.1 µM), hits mostly activators | 410,000 compounds, 0.063% hits | AID 1347071; further: nearly all actives have a fitted effect of over 55% in size
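Yeast A-beta toxicity model in growth medium with pinned compounds, 48 h at 30 C; growth read as absorbance at 600 nm. Normalized to FeCl3/clioquinol equimolar mix (positive) and DMSO (negative).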
TDP-43 yeast inh: rescues yeast growth from TDP-43 toxicity; TDP-43 expressing yeast growth rescue, BacTiter-Glo, 24 h; Potency, µM (titrated, usually from 46.1 µM), for the others: at the top dose growth rescue (activation), hits mostly activators; 410,000 compounds, 1.8% hits; further: % of control where 0% means no effect; nearly all actives have a fitted effect of over 50% in size
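Yeast cells expressing TDP-43 under galactose induction are exposed to compounds for 24 hr at 30 deg C. BacTiter-Glo luminescence measures growth, so protective compounds score as activators.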
FUS yeast rescue: rescues growth of FUS-expressing yeast; AID 1347120; 390,000 compounds, 0.24% hits; Potency, µM (doses to about 76.6 µM), actives largely listed as activators; S. cerevisiae FUS-expressing, growth rescue, OD600, 24 h;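 further: plate controls were DMSO vehicle for no effect and reference control for full effect; nearly all actives have a fitted effect of over 55% in size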
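Yeast FUS proteinopathy model; galactose-induced FUS (2%), starting OD 0.005. Cpds in dilution series, 24hr, 30C, 99% humidity. Abs 600 nm growth. Pos ctrl CP55940 (top 92uM final); neg ctrl DMSO.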
ERG Ets-DNA blk: ERG Ets/DNA interaction inhibition; Potency, µM (top dose mostly 76.9 µM), for inactives: at the top dose FP activity, negative = inhibition, actives largely listed as inhibitors; P11308; AID 624246; 370,000 compounds, 0.028% hits; fluorescence polarization, His-ERG Ets domain / labelled DNA; active means well fitted inhibition curve with a large enough effect in the polarisation, with a control signal flat; inconclusive means small, poorly fitted or top-dose-only effect, or effect the other way, or a change in a side signal; inactive means no such curve, though single readings can be large or run the other way; the % refers to the polarisation;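 further: polarization taken with two DNA probes labelled with fluorescein and Texas red; % of control where 0% means no effect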
Target sequence (P11308 whole entry, looked up, the tested form may be a part): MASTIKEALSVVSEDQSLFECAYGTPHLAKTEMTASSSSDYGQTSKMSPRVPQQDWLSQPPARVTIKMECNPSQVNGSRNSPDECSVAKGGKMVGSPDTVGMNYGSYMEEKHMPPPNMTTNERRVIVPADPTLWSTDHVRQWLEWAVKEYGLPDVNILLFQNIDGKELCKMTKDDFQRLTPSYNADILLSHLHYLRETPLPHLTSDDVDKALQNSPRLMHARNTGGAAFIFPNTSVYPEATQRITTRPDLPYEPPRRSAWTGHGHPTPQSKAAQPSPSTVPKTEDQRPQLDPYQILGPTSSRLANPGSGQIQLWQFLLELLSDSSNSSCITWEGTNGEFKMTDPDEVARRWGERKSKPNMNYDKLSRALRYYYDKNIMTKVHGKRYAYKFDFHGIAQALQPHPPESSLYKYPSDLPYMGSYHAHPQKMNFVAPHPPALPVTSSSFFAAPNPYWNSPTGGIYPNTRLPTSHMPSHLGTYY
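His-tagged ERG Ets domain (1 uM in the protein solution; 300mM KCl, 50mM Tris-HCl, 1mM EDTA, 1mM DTT, pH 7.5) received compound, then a probe mix of 5 nM fluorescein-DNA and 100nM Texas-615-DNA. Fluorescence polarization was read for both dyes.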
aSyn rescue: rescues yeast growth from alpha-synuclein toxicity. 370,000 compounds, 0.14% hits. Potency, µM (doses to about 46.1 µM), inactives show at the highest dose growth rescue (activation), usual class: activators. Yeast expressing alpha-synuclein, growth rescue, BacTiter-Glo, 24 h. AID 652106; further: % of control where 0% means no effect; nearly all actives have a fitted effect of over 65% in size
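Galactose-induced alpha-syn yeast (OD600=0.02, raffinose-pregrown) + pinned cpd, 24 hr, 30 deg C; growth by BacTiter-Glo luminescence. Growth restoration scores as activation.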
Numbers without * were called inactive; ! = not active in a repeat. Sampled rows, rich in hits. Any-hit rate of the full collection: about 2.2%. Unless noted, the call rests on the fitted dose curve; in most records, active means well fitted curve in the direction sought with a large enough effect; inconclusive means small, poorly fitted or top-dose-only effect, or another doubt; inactive means no such curve, though single readings can be large; an effect the other way counts as inactive or inconclusive. Potency means the concentration at half of the fitted maximal effect.

Results for COc1ccc(OC)c(Nc2nc(-c3cccs3)cs2)c1 ?
Mito fusion yeast: 21.3%; Abeta rescue: inactive; TDP-43 yeast inh: 15.8µM*; FUS yeast rescue: inactive; aSyn rescue: 7.9%

Results for CC1CCc2sc3nc(NCc4ccco4)n4ncnc4c3c2C1 (centres undefined) ?
Mito fusion yeast: 4.0%; Abeta rescue: inactive; TDP-43 yeast inh: 25.1µM*; FUS yeast rescue: inactive; ERG Ets-DNA blk: -2.4%; aSyn rescue: 0.0%

How did Cc1cc(NC(=O)c2ccc(F)cc2)n(-c2ccccn2)n1 do in these assays?
Mito fusion yeast: 5.9%; Abeta rescue: inactive; TDP-43 yeast inh: 15.8µM*; FUS yeast rescue: inactive; ERG Ets-DNA blk: 0.7%; aSyn rescue: 1.7%

How did CCOC(=O)N1CCN(C(=O)C[C@@H]2C(=O)N3CCCC4=C3[C@@]2(C(=O)OC)CCCC4)CC1 do in these assays?
FUS yeast rescue: inactive

How did O=C(Cc1cccs1)NC1CC(=O)N(c2ccc(Cl)cc2)C1 (centres undefined) do in these assays?
Abeta rescue: inactive; TDP-43 yeast inh: 5.3%; FUS yeast rescue: inactive; ERG Ets-DNA blk: 3.1%

What do the screens show for `O=C(CCn1c(=O)c2cccn2c2cccnc21)N1CCN(c2cccc(Cl)c2)CC1`?
Mito fusion yeast: 6.9%; Abeta rescue: inactive; TDP-43 yeast inh: 20µM*!; FUS yeast rescue: inactive; ERG Ets-DNA blk: 5.2%; aSyn rescue: 18.3%

What do the screens show for `COC(=O)[C@@]1(Cc2ccc(OC)cc2)[C@H]2c3cc(C(=O)N4CCCC4)n(Cc4ccc(S(C)(=O)=O)cc4)c3C[C@H]2CN1C(=O)c1ccccc1`?
Abeta rescue: inactive; TDP-43 yeast inh: 10.9%; FUS yeast rescue: 25.1µM*; aSyn rescue: 4.1%

How did CC(C)c1ccccc1OCCNC(=O)c1cncc(Br)c1 do in these assays?
Mito fusion yeast: 4.5%; Abeta rescue: inactive; TDP-43 yeast inh: 20µM*; FUS yeast rescue: inactive; ERG Ets-DNA blk: -0.1%; aSyn rescue: 14.2%

What do the screens show for `CO/N=C(\c1nonc1N)N1CCN(c2ccc(Cl)cc2[N+](=O)[O-])CC1`?
Mito fusion yeast: 1.6%; Abeta rescue: inactive; TDP-43 yeast inh: 14.1µM*; FUS yeast rescue: inactive; ERG Ets-DNA blk: -4.0%; aSyn rescue: 3.5%

What do the screens show for `CC12CCC(=O)C=C1CCC1C2C(O)CC2(C)C(c3csc(N)n3)CCC12` (centres undefined)?
Abeta rescue: inactive; TDP-43 yeast inh: -12.7%; FUS yeast rescue: inconclusive; ERG Ets-DNA blk: -0.3%; aSyn rescue: 2.0%

How did Cn1c(SCC2CCC2)nnc1-c1ccco1 do in these assays?
FUS yeast rescue: inactive

How did CCc1cc(C(=O)Cc2cnn(-c3ccccc3)c2)c(O)cc1O do in these assays?
Mito fusion yeast: 3.8%; Abeta rescue: inactive; TDP-43 yeast inh: 7.1%; FUS yeast rescue: inactive; ERG Ets-DNA blk: -12.8%; aSyn rescue: -0.7%

How did CCCCSc1nc2c(c(C(F)(F)F)c1C#N)CCC2 do in these assays?
Mito fusion yeast: 0.3%; Abeta rescue: inactive; TDP-43 yeast inh: inconclusive; FUS yeast rescue: inactive; ERG Ets-DNA blk: -2.6%; aSyn rescue: -0.2%

How did CCC(C(=O)Nc1cc(F)ccc1F)n1nc(-c2cc(C)ccc2C)ccc1=O (centres undefined) do in these assays?
Abeta rescue: inactive; TDP-43 yeast inh: 22.4µM*; FUS yeast rescue: inactive; ERG Ets-DNA blk: -1.4%

How did CCC(C)[C@H]1CNC(=O)C(=O)N1CC(C)(C)C (some centres undefined) do in these assays?
Abeta rescue: inactive; TDP-43 yeast inh: 2.9%; FUS yeast rescue: inactive; aSyn rescue: -5.7%

What do the screens show for `Cn1c(=O)c(S(=O)(=O)C(C)(C)C)c(O)c2ccccc21`?
Mito fusion yeast: 2.2%; Abeta rescue: inactive; TDP-43 yeast inh: 2.82µM*; ERG Ets-DNA blk: 2.1%; aSyn rescue: 16.5%

Results for CCC[C@H]1[C@@H](OC(=O)NC2CCC2)CC[C@@]23CCCN2C(=O)CCC[C@@H]13 ?
FUS yeast rescue: inactive
